Data taken from ChEMBL document CHEMBL4513216, “Probing the Open Global Health Chemical Diversity Library for Multistage-Active Starting Points for Next-Generation Antimalarials” (ACS Infect Dis, 2020).
The campaign covered roughly 68,000 compounds. About 2,700 (4%) showed an effect of 50% or more. This is one part of a sample in which strong results are shown more often than they occur.

Each compound was assayed on Plasmodium berghei (assay: Screen against P. berghei liver stage (PbLuc), transformed with Luciferase, at 2uM). Conditions: tested at 2 uM.
Type: functional, HepG2

| Structure (SMILES) | INHIBITION |
| --- | --- |
| Cc1cccc(CN2CCC3(CCN(c4ccccn4)C3)C2=O)c1 (stereo not drawn) | 17.39% |
| C[C@@H]1CN(Cc2nc(C(N)=O)no2)CC[C@@]1(O)C1CC1 | 59.1% |
| CS(=O)(=O)CCN1CC(c2ccccc2)(c2ccccc2)CCC1=O | 19.12% |
| Cc1cnc(NC(=O)NC(CCO)c2cccs2)s1 (stereo not drawn) | -11.51% |
| Cc1ccnc(N2CCC(OCCN3CCCCC3)C2)n1 (stereo not drawn) | 12.29% |
| O=C(CN1C[C@@H]2CC[C@H]1CN(Cc1ccccn1)C2)NCc1cccs1 | 52.98% |
| O=c1ccc(-c2cccs2)nn1CN1CCOC(c2ccccc2)C1 (stereo not drawn) | -30.87% |
| O=C(NCC(F)(F)F)C1CSCN1S(=O)(=O)c1ccccc1F (stereo not drawn) | 14.06% |
| CC(=O)c1cn(CC(=O)NC(C(=O)O)C(C)C)c2ccccc12 (stereo not drawn) | -7.53% |
| CC/C=C(/C)C(=O)NS(=O)(=O)c1ccc(C#N)c(C(F)(F)F)c1 | 57% |
| CCN(C(=O)NCCc1ccccc1Cl)C(C)CS(C)(=O)=O (stereo not drawn) | 34.46% |
| CCOCCn1c(=O)[nH]c2cc(C(=O)N(C)Cc3nc(C)cs3)ccc21 | 51.98% |
| Cn1cc(CN(CC2(O)CNCCOC2)C2CCCCC2)cn1 (stereo not drawn) | 0.17% |
| COCCNC(=O)Cn1c(-c2cccc(F)c2)nc(C)c(CCO)c1=O | -4.75% |
| CCc1noc(C(C)Sc2nnc(C3CC3)n2CC(N)=O)n1 (stereo not drawn) | 35.26% |
| CCc1nnc2n1CCN(C(=O)c1cnc3c(cnn3C(C)C)c1)C2 | 24.05% |
| CCc1ncc2c(n1)CN(Cc1nnc(CC)o1)CC2 | 9.18% |
| N#Cc1ccc(C(=O)N2CC(c3nc(-c4ncccn4)no3)C2)cc1 | 11.43% |
| CNC(=O)c1csc(-c2ccoc2)n1 | 52.3% |
| CCCNC(=O)C1CCN(Cc2csc(C(C)(C)C)n2)CC1 | -21.58% |
| CSc1ccc(-c2noc(CN(Cc3ccccc3)C(C)C)n2)cc1 | 28.97% |
| CN(C)Cc1cccc(C(=O)N2CCCC(n3cncn3)C2)c1 (stereo not drawn) | 21.39% |
| CC(C)(C)OC(=O)N1CCCN(c2nnc(C3CC3)s2)CC1 | 34.69% |

| Structure (SMILES) | INHIBITION |
| --- | --- |
| Cc1cc(C(C)NC(=O)c2c[nH]c(=O)c(Cl)c2)c(C)o1 (stereo not drawn) | 25.72% |
| Brc1cccc(C2(CNCc3cc[nH]c3)CCOCC2)c1 | 10.93% |
| Cc1cccc(NC(=O)c2nn(C3CCS(=O)(=O)C3)c3c2CCCC3)n1 (stereo not drawn) | 9.29% |
| CN(Cc1ccsc1)C(=O)CN1CCOC(Cn2cncn2)C1 (stereo not drawn) | 46.09% |
| CC(=O)NCCCSC1CCCN(c2ccccc2F)C1=O (stereo not drawn) | 9.13% |
| CC(C)(C)OC(=O)NC1CCCN(Cc2cccs2)C1 (stereo not drawn) | 1.08% |
| O=C(O)c1csc(S(=O)(=O)Nc2c(F)cccc2-n2cccn2)c1 | -51.5% |
| CC(=O)N[C@@H]1CN(Cc2ccccc2C#N)C[C@H]1c1ccc(C)cc1 | 28.19% |
| COc1ncccc1CNC(=O)NCc1ccco1 | -2.87% |
| Fc1ccc2c(c1)C1(CCNCC1)CC2NC1CC1 (stereo not drawn) | 21.32% |
| O=C(Cc1ccc2c(c1)CCO2)N1CCCC(n2cccn2)C1 (stereo not drawn) | 52.52% |
| CC(=O)N1CCN(C(=O)CCc2cc(Br)cs2)CC1 | 26.74% |
| Cc1ccc(CN2CCCN(Cc3cscn3)CC2)cc1 | -6.56% |
| O=S(=O)(c1ccc(F)cc1)N1CC[C@H]2[C@H]1CCN2c1ncccn1 | 31.96% |
| O=C(c1ccc(S(=O)(=O)NCC(F)F)cc1)N1C[C@H]2CNC[C@H]2C1 | 57.75% |
| COc1ncccc1CNC(=O)c1csc(Br)c1 | -12.08% |
| O=C1NCCCCC1NC(=O)N1CCc2ccccc21 (stereo not drawn) | 50.42% |
| Cc1cc(C[C@@H]2COC[C@H]2NCc2ccccc2C(F)(F)F)on1 | 32.31% |
| Cc1cnc(N2CCC3(CC(=O)N(Cc4csc(C)n4)C3)C2)nc1 (stereo not drawn) | 25.43% |
| CC(C)NC(=O)c1ccc(NC(=O)NC(C)c2ccccn2)cc1 (stereo not drawn) | 2.26% |
| Cc1cc2nc(C(C)C)cc(N(C)CC3CCN(C(C)C)C3)n2n1 (stereo not drawn) | 5.93% |
| CC(C)N1[C@H](Cn2cncn2)C[C@@H]2CN(Cc3cccs3)CC[C@@H]21 | 13.25% |
| Cc1nnc([C@H]2C[C@H]3OCC[C@H]3N(S(=O)(=O)N(C)C)C2)o1 | 11.18% |

| Structure (SMILES) | INHIBITION |
| --- | --- |
| Cc1ccc2nc(CN3CCCC3c3cccnc3)cc(O)c2c1 (stereo not drawn) | 50.59% |
| CCN1C(=O)CCC12CCCN(Cc1nccs1)CC2 (stereo not drawn) | -23.02% |
| CC(C)S(=O)(=O)NC(=O)c1cc(-c2cccc(Cl)c2)no1 | 38.67% |
| COc1ccc(-n2nc(C3CC3)nc2CCn2cnnn2)cc1 | -4.15% |
| CN(C)C(=O)CN1CCC(c2c(C(N)=O)sc3ncccc23)C1 (stereo not drawn) | -21.9% |
| Cc1ccc(C(=O)N(C2CC2)C2CC(=O)NC2=O)cc1F (stereo not drawn) | 59.93% |
| O=C(CCC1CCCC1)N1CCCC(c2ncc3c(n2)CCNC3)C1 (stereo not drawn) | 24.89% |
| Cc1cc(C)nc(NCc2cc3n(n2)CCCN(C(=O)C2CCC2)C3)n1 | -4.53% |
| CCc1cc(C(=O)N2Cc3ccccc3OC3(CCOCC3)C2)on1 | 14.05% |
| Cc1ccc(C(=O)N2CCN(C(=O)C(C)n3ccnc3)CC2)cc1F (stereo not drawn) | 38.65% |
| Cn1cccc1C(=O)N1CCCN(CCCc2ccccc2)CC1 | -25.8% |
| CCOCCN1C[C@H](C(=O)Nc2cccnc2)[C@@H]2CCO[C@@H]2C1 | 8.18% |
| Cc1cnc(N2C[C@H]3CN(Cc4csc(C)n4)C(=O)[C@H]3C2)nc1 | 22.18% |
| CCn1nc(C)c2nc(C(C)C)nc(N3CCC(O)CC3)c21 | 5.86% |
| NC(=O)CC1CCN(C(=O)NCc2ccc(-c3ccn[nH]3)cc2)CC1 | 7.13% |
| CN(C)C(=O)CN(C)C(=O)c1cnc(Cc2ccc(F)cc2)s1 | 52.08% |
| CC(C)Nc1ncnc2c1CCN(C(=O)Cc1ccccn1)CC2 | 14.23% |
| CC(Cn1cncn1)NCc1csc2c1CCCC2 (stereo not drawn) | 26.75% |
| COc1ccc2c(c1)CCCC2CC(=O)NCC(C)(C)C(=O)O (stereo not drawn) | 53.98% |
| O=C(NCCn1cccc1)c1c(O)cc(F)cc1F | -5.53% |
| CN(Cc1ccc2nonc2c1)C(=O)CCc1cc2n(n1)CCCNC2 | -3.87% |
| O=C(NC1CCCN(c2ccccc2Cl)C1)c1c[nH]nn1 (stereo not drawn) | 55.18% |
